# From PubChem BioAssay AID686978 (National Center for Advancing Translational Sciences (NCATS), 2013)
# Screen size: about 420,000 compounds; about 64,000 (15%) were called active. About 27% were inconclusive and are not listed. These entries were drawn from the full list. A number with no mark means an inactive call. Calls come from the whole dose curve; as a rule, active = well fitted inhibition curve with a large enough effect; inconclusive = small, poorly fitted or top-dose-only effect; inactive = flat fitted curve, though single readings scatter. Peptide text beside a SMILES is read from it.
# Assay: qHTS for Inhibitors of human tyrosyl-DNA phosphodiesterase 1 (TDP1): qHTS in cells in absence of CPT; note: nearly all actives have a fitted effect of over 55% in size
# Settings: DT40 Tdp1-/- hTDP1 cells, no CPT, ATP luminescence, 48 h; activity change, negative = growth inhibition: at 46.2 µM (top of the series)
# Method in brief: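 Chicken DT40 Tdp1-/- cells stably complemented with human TDP1 were seeded at 400 cells/well with DMSO in place of 20 nM camptothecin. After compound pinning, cells grew at least 48 hr at 37 °C; viability read by CellTiter-Glo luminescence.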
# % is set by controls: 0 for no effect and ±100 for the full control effect; potency is the fitted concentration of half-maximal effect.
SMILES,"activity change, negative = growth inhibition [%]",Potency
COCCSc1nnc(NC(=O)c2cc(OC)c(OC)cc2[N+](=O)[O-])s1,-0.273,
Fc1ccc(N2CCN(Cc3cnc(Oc4ccc(Br)cc4)s3)CC2)cc1,-18.2,
COc1ccc(/C(C)=N/N2CCOCC2)c(O)c1,4.06,
C[C@H](CO)N1C[C@H](C)[C@@H](CN(C)S(=O)(=O)c2ccc(F)cc2)Oc2ccc(NC(=O)CCC(F)(F)F)cc2C1=O,-26.2,
COc1cccc2c1OCC(C(=O)NCc1ccc(Cl)cc1Cl)=C2,2.01,
Cc1cccc(-c2cnc(C(O)c3cc(C)cc(C)c3)[nH]2)c1 (stereo not given),-21.6,
C=C1CCN([C@H](C(=O)NCc2cc(OC)c(OC)c(OC)c2)C(C)C)S(=O)(=O)c2ccccc21,-3.89,
COc1ccc(C/C(C)=N/NC(=O)c2cc(C)oc2C)cc1,-17.1,
CC1C(=O)Nc2ccc(S(=O)(=O)N3CCN(c4ccccc4F)CC3)cc2NC1=O (stereo not given),,20.6 µM (active)
O=C(c1ccncc1)N1CCN(S(=O)(=O)c2cc(C(F)(F)F)cc(C(F)(F)F)c2)CC1,-29.7,
Cc1csc2nc(O)c(C(=O)NCCN3CCOCC3)c(=O)n12,-6.85,
COC(=O)Cn1cc(C(=O)c2cccs2)c2ccccc21,-9.78,
CCC(=O)N1c2ccccc2CC1C(=O)N1CCN(c2ccccc2)CC1 (stereo not given),-28,
CSc1nnnn1-c1c(C)cc(C)cc1C,7.83,
O=C(CCc1ccccc1)Nc1ccnn1C1CCN(Cc2ccc(OCCO)cc2)CC1,18.5,
CCCc1nc(SCC(=O)N2CCCC2)c2c(=O)n(C)c(=O)n(C)c2n1,-0.452,
CC(C)c1ccc(Cc2nnc(NCCCO)[nH]c2=O)cc1,-9.08,
COc1cc(Br)cc(/C=N/c2ncn[nH]2)c1O,14.3,
COc1cccc2c1OCC(CN1CCN(C3CCCCC3)C(CCO)C1)=C2 (stereo not given),-8.3,
COc1cccc(-n2c(=S)sc3c(=O)n(-c4ccccc4C)c(SCC(=O)O)nc32)c1,18.7,
CSc1nnc(-c2ccncc2)n1CCCN1CCCC1=O,-13.2,
Cc1cc(C)c(C#N)c(SCc2ccc3c(c2)OCO3)n1,-17,
CC/S(CC1CC1(Cl)Cl)=N\S(=O)(=O)c1ccc(C)cc1 (stereo not given),,inactive
COCCn1c(C)cc(C2=NNC(=Nc3ccc(F)cc3)SC2)c1C,,14.6 µM (active)
O=C1C2N=NN(CC(=O)N3N=C(c4cccc5ccccc45)CC3c3ccccc3)C2C(=O)N1c1ccccc1 (stereo not given),,29.1 µM (active)

SMILES,"activity change, negative = growth inhibition [%]",Potency
COC(=O)c1ccc(CN2CCC(CO)(Cc3ccc(OC)cc3)CC2)cc1,,inactive
CCN(CC)CCNC(=O)Cn1ncc2c3ccccc3n(Cc3ccccc3C)c2c1=O,,25.9 µM (active)
COc1cc([N+](=O)[O-])ccc1NC(=S)N1CCN(c2ccccn2)CC1,-15.4,
O=S(=O)(NCC1CCCO1)c1ccc2ccccc2c1 (stereo not given),-14.2,
COCCCNc1nc2c(-c3cccc(C(F)(F)F)c3)nnn2c2ccccc12,-25.1,
COC(=O)c1ccc2nc(-c3ccccc3)c(Cc3ccc(OC)cc3C)n2c1,,23.1 µM (active)
c1ccc2c(c1)OCC(c1nn3cnnc3s1)O2 (stereo not given),9.7,
O=C(Nc1ccc([N+](=O)[O-])cc1)C1(c2ccccc2)CCOCC1,-23.3,
Cc1nnc(SCC(=O)N2CCN(c3ccccc3)CC2)n1-c1ccccc1,-7.19,
COc1ccc(NC(=O)COC(=O)c2ccncc2)c(OC)c1,-8.51,
CCOc1ccc(-n2cnc3c(=O)[nH]c(N)nc32)cc1,3.61,
COCOc1cccc(CN2CCC(C)(Oc3ccc(SC)cc3)C2)c1 (stereo not given),,10.3 µM (active)
O=C(Nc1ccc2c(c1)OCCO2)c1ccoc1,-33.9,
COc1cccc(NC(=O)C2(C)CCN2Cc2ccccc2Cl)c1 (stereo not given),,25.9 µM (active)
CCN1C(=O)[C@H]2[C@@H](c3ccccc3)N[C@]3(CCCN(Cc4ccc(C)cc4)C3=O)[C@H]2C1=O,-5.24,
CCOc1ccc(C(C(=O)NCCOC)N(CCOC)C(=O)CCC(=O)Nc2ccccn2)cc1 (stereo not given),,inactive
CC(=O)N1CCN(CC(C)(C)NS(=O)(=O)c2ccc(C)cc2)CC1,17.7,
CC(C)CN(C(=O)CSc1nncn1C)C1CCS(=O)(=O)C1 (stereo not given),-14.8,
Cc1ccc(SCC(=O)N2CCN(c3ccc(F)cc3)CC2)cc1,-28,
CC(C)CNC(=O)C1(C)CCCN1C(=O)CSc1ccccc1 (stereo not given),-14.1,
C=CCOc1ccc(/C=N/n2cncn2)cc1OC,-10.4,
Cc1ccccc1NC(=O)CSC(=O)c1ccccc1,-114,
CC1(c2cccc(N)c2)OCCO1,1.06,
Cc1cccc(NC(=O)c2sc3nc4c(c(-c5ccco5)c3c2N)CCC4)c1,,25.9 µM (active)
COc1ccc(-c2ccc(C(=O)NCCN3CCOCC3)c3occc23)c(C)c1,,20.6 µM (active)

SMILES,"activity change, negative = growth inhibition [%]",Potency
CC1CCCN(Cc2nc3c(c(=O)n(C)c(=O)n3C)n2CC(=O)c2ccccc2)C1 (stereo not given),,16.4 µM (active)
COc1ccc(C(C(=O)NC2CCCCC2)N(C(=O)Cc2c[nH]c3ccccc23)c2ccccc2)cc1OC (stereo not given),,18.4 µM (active)
CN(C)/C=C/c1c(C#N)c(=O)ncn1Cc1ccccc1,11.3,
COc1ccc(-n2c(C)cc(C(=O)CSc3nnc(-c4cccs4)o3)c2C)cc1,,16.4 µM (active)
COC(c1ccccc1)c1nnc(CCC(=O)N2CCN(CCOc3ccccc3)CC2)o1 (stereo not given),-28.4,
CCn1c(CN2C(=O)CSc3ccccc32)n[nH]c1=S,-8.13,
CCN(CC)c1ccc2oc(=O)c(C)nc2c1,,5.8 µM (active)
CCc1ccc(S(=O)(=O)Nc2ccc(C)c(NS(C)(=O)=O)c2)cc1,-1.78,
COc1cc(CC(=O)Nc2nc(-c3ccc(F)c(F)c3)cs2)cc(OC)c1OC,,5.8 µM (active)
COc1ccc(S(=O)(=O)NC(=O)C2(C)CCN2C(=O)COc2ccc(Cl)cc2)cc1 (stereo not given),-15.8,
CCCCOCCCNC(=O)c1ccccc1OCC,-11.3,
O=C(CSCc1ccccc1)N1CCc2ccccc21,-12.2,
CCCCS(=O)c1snnc1C (stereo not given),3.05,
Cc1ccc(N2C(=O)C(CC(=O)Nc3cccc(F)c3)N(CCc3ccncc3)C2=O)cc1 (stereo not given),-19.1,
CCC(C)(C)n1nnnc1C(c1ccc(OC)c(OC)c1)N1CCN(C(=O)c2ccco2)CC1 (stereo not given),1.91,
O=C(C1CCN(CC2CCCCC2)CC1)N1CCCC1,-18.7,
C=CCNC(=O)COC(=O)CNC(=O)c1cc(Cl)cc([N+](=O)[O-])c1,2.59,
COc1cc(CCC(=O)N2CCN(c3ccccc3Cl)CC2)cc(OC)c1OC,,11.6 µM (active)
CCCCOc1ccc(Cl)cc1CSc1nncn1N,-20.7,
O=C(NNC(=O)c1ccc(-c2ccccc2)cc1)Nc1ccccc1,-14.5,
CCOC(=O)C1CCN(C(=O)Cn2nc(C)c3c(C)n(-c4ccccc4)nc3c2=O)CC1,6.57,
O=C(O)C(c1ccccc1)C1(O)CCCCC1 (stereo not given),-7.94,
CC1(C)C2CCC13CS(=O)(=O)NC3C2 (stereo not given),-2.28,
O=C(CS(=O)(=O)Cc1ccccc1)NCC1CCCO1 (stereo not given),-15,
O=C(NCCN1CCOCC1)c1cnn(-c2nccc(-c3cccs3)n2)c1C1CC1,-8,

SMILES,"activity change, negative = growth inhibition [%]",Potency
O=S1(=O)N=C(N(CCO)/N=C/c2ccccc2F)c2ccccc21,,0.92 µM (active)
CC(C)(C)n1nc2c(c1NC(=O)c1ccc(S(=O)(=O)N3CCCC3)cc1)CS(=O)C2 (stereo not given),-21.6,
COc1cccc2cc(C(C)N(CCCN3CCOCC3)C(=O)Nc3ccc(Cl)cc3)oc12 (stereo not given),,23.1 µM (active)
CC1CCN(S(=O)(=O)c2nnc(NC(=O)COc3ccccc3F)s2)CC1,-5.02,
Cc1cc(NC(=O)CCS(=O)(=O)c2ccc(F)cc2)no1,-10,
S=c1[nH]nc(CSCc2ccc(Cl)cc2Cl)n1-c1ccccc1,,15.8 µM (active)
Cc1cccc(OCCNC(=O)CSc2ccc(C(F)(F)F)cc2[N+](=O)[O-])c1,,16.4 µM (active)
O=C(Cc1ccc(Cl)cc1)c1ccccc1,-15.1,
Cc1nn(Cc2ccccc2Cl)c(C)c1NC(=O)Cn1nc([N+](=O)[O-])c(Cl)c1C,-1.09,
COC(=O)CNC(=O)C(CCSC)NC(C)=O (stereo not given) (HELM PEPTIDE1{[ac].[CSCCC(N[*:1])C(=O)[*:2]].G.[CO[*:1]]}$$$$V2.0),0.948,
CCOc1ccc(NC(=O)CN(C)C(=O)Cn2c(=O)cnc3ccccc32)cc1OCC,-27.1,
Cc1ccccc1N1CCN(CC(=O)NCc2ccc(Cl)cc2)CC1,-29,
CCOc1ccc(N(CC(=O)NCCc2ccc(OC)cc2)S(C)(=O)=O)cc1,-11.9,
CN1CCc2nc(SC(C(=O)O)c3ccccc3)c(C#N)c(-c3cccs3)c2C1 (stereo not given),-9.2,
CC(Oc1ccc(Cl)cc1Cl)C(=O)/C=C/N(C)C (stereo not given),-5.7,
Cc1ccccc1-c1nc2cc(NC(=O)c3cccc(OCCC(C)C)c3)ccc2o1,,5.17 µM (active)
Cc1csc(NC(=O)Nc2ccccc2[N+](=O)[O-])n1,-20.3,
O=C(CCc1ccccc1)NCc1cccnc1,-13.8,
CN(c1ccccc1)c1nc(N)c([N+](=O)[O-])c(NCc2ccco2)n1,-21.3,
O=C(CN(C(=O)c1csnn1)c1cccc(F)c1)NCc1ccc(F)cc1,-2.72,
NC(=O)C1CCN(C(=O)c2ccc(-c3ccccc3)cc2)CC1,-2.77,
C/C=C(/C)C(=O)Nc1cccc(C2=NOC3(C2)C[C@@H](C(N)=O)N(C(=O)C2(C)CC2)C3)c1 (stereo not given in full),-16.5,
CC(C)CC(CC(C)C)=NNC(=O)c1ccc(CSc2nncn2C)cc1,3,
O=C(NC(=S)Nc1ncccn1)c1ccccc1Br,-12.9,
Cc1cc(C)n(-c2ccc(NC(=O)C3CCCCN3C(=O)c3cccs3)cc2)n1 (stereo not given),-24.6,
